Screening results: PubChem, Broad Institute
MITF act: activators of MITF-driven TRPM1 promoter reporter, primary screen, cell-based, SK-MEL-5, luciferase, single point. activation, % at 12.5 µM. AID 588334, 2011. SK-MEL-5 TRPM1-promoter luciferase, 24 h; % of positive control, neutral wells = 0. 300,000 compounds, 0.75% hits;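 active means mean activation of at least 80% with every replicate also reaching 80%; inconclusive means mean reaches 80% but some replicate falls short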;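 further: 0% = neutral control wells and 100% = parthenolide positive control wells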
LMP1 NFkB inh: EBV LMP1-driven NF-kappaB luciferase reporter inhibitors, primary screen, cell-based, luminescence, single point. LMP1-induced NF-kappaB luciferase reporter cells. inhibition, % at 12.5 µM. 350,000 compounds, 0.69% hits. AID 504558, 2011; in the data active means inhibition above about 41%; inconclusive means no clear call, values can overlap the other calls;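 further: 0% = neutral control wells and 100% = reference inhibitor control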
Wnt bcat act: Wnt/beta-catenin pathway activators, primary screen, cell-based, plate reader, single point; 300,000 compounds, 1.2% hits; Wnt/beta-catenin reporter cell assay, activator; AID 743398, 2014; activation, % at 9.35 µM; in the data active means activation above about 30%, passing the limit was not always enough; inconclusive means no clear call, values can overlap the other calls;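 further: 0% = neutral control wells and 100% = positive control wells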
TRPM1 prom inh: inhibitors of MITF-dependent TRPM1 promoter reporter, primary screen, cell-based, SK-MEL-5, single point, luciferase. AID 488899, 2010. 330,000 compounds, 0.83% hits. inhibition, % at 12.5 µM. SK-MEL-5 TRPM1 promoter luciferase, 24 h;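 active means mean inhibition across replicates of 60% or more, whatever share of single replicates reaches that level; inconclusive means some that reach 60%, reason not given; inactive means mean inhibition across replicates below 60%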
Statin myotox sup: suppressors of statin myotoxicity in C2C12 myotubes, primary screen, cell-based, single point, plate reader | C2C12 myotubes + simvastatin, ATP luminescence, 48 h; scaled: DMSO 0, geranylgeraniol control 100 | rescue of ATP level, % at 7.49 µM | AID 602340, 2012 | 330,000 compounds, 0.78% hits;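 active means mean ATP rescue above about 67%, or every replicate alone reaching that limit, limit read from the data, passing the limit was not always enough; inconclusive means no clear call, values can overlap the other calls; inactive means mean under the limit and some replicate under it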;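 further: myotubes were challenged with 10 µM simvastatin during compound exposure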
esBAF inh: Bmi1 luciferase reporter increase in mESCs, primary screen, esBAF inhibitor project, mouse ES cells, Bmi1 luciferase knock-in, single point | 24 h; 100% = twice the neutral-well signal | reporter increase, % at 12.5 µM | 350,000 compounds, 2% hits; in the data active means activation above about 40%; inconclusive means no clear call, values can overlap the other calls;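 further: 0% = median of the plate's neutral control wells and 100% = double that signal; a rise in the Bmi1 reporter signal indicates esBAF inhibition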
Numbers without * were called inactive; i = inactive; u = inconclusive; x = no result given. Only some compounds are listed: those with a hit (about 4% of all), similar ones and a draw of the others.

SMILES	MITF act	LMP1 NFkB inh	Wnt bcat act	TRPM1 prom inh	Statin myotox sup	esBAF inh
CCSc1nnc(NC(=O)c2ccc3c(c2)OCO3)s1	63	-12	x	-55	5	14
O=C(O)CSc1nc(-c2ccccc2)nc2c1oc1ccccc12	-6	-12	-2	7	120*	-5
CC1=NN(c2ccccc2)C(=O)/C1=C/c1ccc[nH]1	18	-26	x	-14	-9	50*
CCOC(=O)C(C)Sc1nc2c(cnn2-c2ccc(C)cc2)c(=O)[nH]1 (stereo not given)	0	-10	x	1	97*	-9
CN(C)/C=C/C(=O)c1cnc(-c2ccccc2)s1	74	-16	5	-71	9	56*
N#Cc1ccccc1OCC(=O)Nc1cccc(S(=O)(=O)N2CCCCCC2)c1	6	15	-6	-6	7	11
C[C@H]1CN([C@@H](C)CO)C(=O)c2cc(C3=CCCCC3)cnc2O[C@H]1CN(C)S(C)(=O)=O	x	x	x	x	33	x
CC(=O)N(C)c1ccc(NC(=O)Cc2cccc3ccccc23)cc1	-3	3	1	8	123*	-1
CN1C(=O)c2cc(NC(=O)Cc3cccs3)ccc2OC[C@@H]2O[C@H](CC(=O)O)CC[C@@H]21	x	x	x	x	16	2
Cc1ccc(/C=N/NC(=O)c2nn(C)cc2Cl)cc1	68	-4	x	-62	x	x
Cc1nn(-c2ccc(N3CCCCC3)nn2)c(C)c1CCC(=O)Nc1ccc(F)cc1	79	-16	16	-81	-6	29
CCCCCc1cc(=O)oc2c(C(CCN3CCCC(C)C3)c3ccc(N(C)C)cc3)c(OC)cc(OC)c12 (stereo not given)	-37	-7	x	38	9	3
O=C(NCCc1ccccc1)C(=O)NCC1OCCN1S(=O)(=O)c1ccc([N+](=O)[O-])cc1 (stereo not given)	22	-21	1	-18	4	-8
COCCNC(=O)C(c1cccs1)N(C(=O)Cn1nnc2ccccc21)c1ccccc1 (stereo not given)	-9	-1	-3	11	6	-4
O=C(O)c1cccc(NC(=S)N/N=C/c2ccccn2)c1	-62	38	26	63*	x	x
CC1(C)C2CCC1(CS(=O)(=O)NCc1ccc(C(=O)O)cc1)C(=O)C2 (stereo not given)	-5	0	x	4	-12	-5
COc1ccc(-c2nsc3c(N4CCCCC4)ncnc23)cc1	x	31	-22	65*	-19	-77
Cc1cc(C)c(S(=O)(=O)N2CCN(c3ccc([N+](=O)[O-])c(NCC4CCCO4)c3)CC2)c(C)c1 (stereo not given)	-9	7	x	11	9	2
CCOC(=O)/C=C(/C)N1N=C(c2ccc(OC)cc2)CC1c1cccc([N+](=O)[O-])c1 (stereo not given)	-3	-9	26	4	-7	55*
CC1C/C(=C/c2ccncc2)C(=O)/C(=C/c2ccncc2)C1 (stereo not given)	-105	92*	-21	106*	9	-14
CCOc1ccc(-c2nnn(CC(=O)Nc3cccc(OC)c3)n2)cc1OCC	-9	3	33*	12	-1	0
C[C@@H]1CN([C@@H](C)CO)C(=O)Cc2cc(NC(=O)Cc3cn(C)c4ccccc34)ccc2O[C@@H]1CN(C)Cc1ccc(Cl)c(Cl)c1	x	x	x	x	52	-2
O=C(O)/C=C\C(=O)Nc1ccccc1C#Cc1ccc(Br)cc1	25	-87	x	-25	-3	11
CCNC(=O)NC(=O)COC(=O)c1ccccc1SCC(=O)NC(=O)NCC	22	-3	53*	-19	x	x
Cc1cccc(CS(=O)(=O)c2ncc(Cl)c(C(=O)Nc3c(C)cccc3C)n2)c1	-18	11	-2	19	33	-7
SMILES	MITF act	LMP1 NFkB inh	Wnt bcat act	TRPM1 prom inh	Statin myotox sup	esBAF inh
OCCN(CCO)CC(O)COCCC12CC3CC(CC(C3)C1)C2 (stereo not given)	9	73*	x	-4	-19	2
Cc1ccc(O)c(-c2cc(C(=O)Nc3cccnc3)[nH]n2)c1	215*	-59	60*	-217	-22	87*
CCCS(=O)(=O)N1CCC(C(=O)NC2CCCC(C)C2C)CC1 (stereo not given)	21	3	x	-20	-2	9
COc1ccc(NN=Nc2ccc([N+](=O)[O-])cc2)cc1	99*	-46	8	-99	25	49*
O=C(/C=C/c1ccc(O)cc1)c1ccc(NC2=C(N3CCCCC3)C(=O)c3ccccc3C2=O)cc1	-22	43*	6	26	-139	11
CCCCc1cc(=O)oc2c(CN(C)C)c(O)ccc12	-3	7	-7	0	-4	0
Fc1ccccc1/C=N/n1cc(-c2ccccc2)[nH]c1=S	28	-6	12	-24	8	54*
NC(=O)c1c(NC(=O)c2ccc([N+](=O)[O-])o2)sc2c1CCCC2	-61	-15	2	62*	x	x
CCC(=O)N1C[C@@H]2[C@H](c3ccccc31)[C@@H](CO)N2C(=O)CC	x	x	x	x	-16	-6
CCC(=O)Nc1ccc(-c2csc(C)n2)cc1	39	-19	9	-41	x	x
COc1ccc(N(C(=O)c2snc(C(N)=O)c2N)C(C(=O)NC2CCCC2)c2cccs2)cc1OC (stereo not given)	11	-9	-1	-9	5	4
NC(=S)N=Nc1c(O)n(Cc2ccc(F)cc2)c2ccccc12	-4	8	-4	4	x	x
Cc1c(NS(=O)(=O)c2ccc(Cl)c(C(=O)OC(C)C(=O)N3CCOCC3)c2)c(=O)n(-c2ccccc2)n1C (stereo not given)	-1	-8	-3	3	-2	1
Cc1cccc(C(C)C)c1NC(=O)C(C)OC(=O)Cc1n[nH]c(=O)c2ccccc12 (stereo not given)	-10	-2	1	12	-10	0
N#C/C(=C1/CCCCCN1)c1nc2ccccc2[nH]1	62	-30	x	-55	24	50*
O=C(Nc1ccccc1NC(=O)c1csnn1)c1csnn1	x	1	-1	x	x	x
Clc1ccc(CN=C2Nc3ccccc3CS2)cc1	x	-12	64*	-80	5	56*
O=P1(NC2CCCC2)OCC2(CO1)COP(=O)(NC1CCCC1)OC2 (stereo not given)	12	9	1	-10	7	3
COc1ccccc1NC(=O)c1ccc2[nH]c(C)c(C)c2c1	28	-30	40*	-47	-18	66*
COCCNC(=O)c1cc2sc3ccccc3c2s1	x	-35	46*	-60	-51	2
N/C(=N\OC(=O)Nc1ccccc1)c1ncc([N+](=O)[O-])s1	-68	-32	5	68*	26	-2
O=C(CCS(=O)(=O)c1ccccc1Cl)NC1CCCCCC1	51	-15	21	-46	-6	49*
COCCn1nnnc1CN(CCc1ccc(OC)c(OC)c1)Cc1cc2ccc(C)cc2[nH]c1=O	-7	-1	x	10	103*	0
